Unmarked numbers belong to inactive results. Calls of active or inactive are those of the source.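 Rule for the calls: active = thallium flux through the channel raised or lowered by more than 3 SD from vehicle-only wells, actives on both sides; inactive = the rest.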

Holding throughout (assay): modulators of BK channel variants, profiling panel, selectivity assay, cell-based, U2OS BacMam, thallium flux, beta subunits (AID 1259406);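 note: initial slope of Thallos dye fluorescence rise after thallium is added; log ratio against the mean of 0.3% DMSO vehicle wells on the same plate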
Test [1] has as its system F380Y. To be noted: at 30 µM.
Test [2] has as its system F380Y/beta1. To be noted: at 30 µM.
Test [3] deals with F380Y/beta2Delta. To be noted: at 30 µM.
In test [4] the test system is F380Y/beta4. To be noted: at 30 µM.
Test [5] has as its target Calcium-activated potassium channel subunit alpha-1 (Homo sapiens) + Leucine-rich repeat-containing protein 26 (Homo sapiens) (UniProt Q12791+Q2I0M4). To be noted: F380Y/Slo1WT/gamma1, at 30 µM.
Test [6] relates to R275C. To be noted: at 30 µM.
Test [7] has as its system R275C/beta1. To be noted: at 30 µM.
For test [8], the system named is R275C/beta2Delta. To be noted: at 30 µM.
Test [9] deals with R275C/beta4. To be noted: at 30 µM.
Test [10] deals with R275C/Slo1WT/beta2. To be noted: at 30 µM.

Chain of Calcium-activated potassium channel subunit alpha-1 (Homo sapiens) + Leucine-rich repeat-containing protein 26 (Homo sapiens) (Q2I0M4 whole entry, looked up, one chain of several): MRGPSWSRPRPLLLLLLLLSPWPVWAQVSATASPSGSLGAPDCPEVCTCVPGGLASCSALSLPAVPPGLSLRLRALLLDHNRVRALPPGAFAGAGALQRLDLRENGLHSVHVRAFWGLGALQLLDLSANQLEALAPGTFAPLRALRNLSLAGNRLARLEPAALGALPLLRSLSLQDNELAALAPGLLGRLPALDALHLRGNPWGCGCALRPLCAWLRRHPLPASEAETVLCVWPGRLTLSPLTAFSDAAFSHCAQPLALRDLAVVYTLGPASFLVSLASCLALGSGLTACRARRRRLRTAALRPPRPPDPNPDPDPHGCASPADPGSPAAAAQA

Regarding `CC1(C)O[C@@H]2C[C@H]3[C@@H]4C[C@H](F)C5=CC(=O)C=C[C@]5(C)[C@@]4(F)[C@@H](O)C[C@]3(C)[C@]2(C(=O)CO)O1`, the log fold change Tl+ flux in test [1] was 0.2 (active); in [2], 0.211 (active); in test [3], 0.13 (active); in test [4] it was 0.186 (active); in test [5], 0.0484; in [6] it was 0.0785. Further, the log fold change Tl+ flux in test [7] was 0.14 (active); in test [8], 0.157 (active); in [9], 0.0574; in [10] it was 0.0265.
As to `CN1CCC(=C2c3ccccc3C=Cc3ccccc32)CC1`, the log fold change Tl+ flux in [1] is 0.15 (active); in [2] it was -0.0427; in test [3], 0.14 (active); in [4], 0.137 (active); in test [5], -0.0742; in [6] it was -0.0182. In addition, the log fold change Tl+ flux in test [7] was 0.194 (active); in [8], 0.144 (active); in [9] it was 0.0955 (active); in test [10], 0.0256.
Consider `COc1cc2nc(N3CCN(C(=O)C4COc5ccccc5O4)CC3)nc(N)c2cc1OC` (stereo not given), for which the log fold change Tl+ flux in [1] is -0.351 (active); in test [2], -0.143 (active); in [3], -0.269 (active); in test [4] it was -0.235 (active); in test [5], -0.00742; in [6] it was -0.0618. The log fold change Tl+ flux in [7] is 0.0698; in test [8], -0.0306; in [9] it was -0.0729; in test [10], 0.00736.
`O=C1CC2(CCCC2)CC(=O)N1CCCCN1CCN(c2ncccn2)CC1`: the log fold change Tl+ flux in [1] is 0.0254; in test [2], 0.0242; in test [3], 0.0619; in test [4], 0.0587; in [5], 0.00932; in [6], 0.00417. The log fold change Tl+ flux was 0.0329 in [7], -0.0367 in [8], 0.0017 in [9] and -0.02 in [10].
Turning to `COc1ccc2nc(S(=O)Cc3ncc(C)c(OC)c3C)[nH]c2c1` (stereo not given), the log fold change Tl+ flux was 0.0402 in test [1]; 0.0641 in test [2]; 0.0168 in test [3]; 0.00709 in [4]; 0.0324 in [5]; 0.00389 in [6]. Further, the log fold change Tl+ flux in test [7] was 0.0492; in test [8], 0.00389; in test [9], 0.0199; in [10], 0.0436.
Take `CN(CCCN1c2ccccc2CCc2ccccc21)CC(=O)c1ccc(Cl)cc1`: the log fold change Tl+ flux is -0.0806 in test [1]; -0.0237 in test [2]; -0.0465 in [3]; 0.0103 in test [4]; 0.00396 in test [5]; -0.00393 in test [6]. The log fold change Tl+ flux in [7] was 0.055; in [8] it was 0.0142; in [9], 0.0763; in [10], -0.0536.
Take `COC(=O)C1=C(C)NC(C)=C(C(=O)O[C@@H]2CCCN(Cc3ccccc3)C2)[C@@H]1c1cccc([N+](=O)[O-])c1`: the log fold change Tl+ flux in test [1] was -0.0664; in test [2] it was -0.000881; in [3], -0.042; in test [4] it was -0.0532; in test [5], -0.0108; in test [6] it was -0.0526. The log fold change Tl+ flux in [7] was 0.192 (active); in test [8], 0.191 (active); in test [9], -0.0168; in [10], -0.0109.
Consider `CC(C)NCC(O)COc1ccc(COCCOC(C)C)cc1` (stereo not given), for which the log fold change Tl+ flux in test [1] was 0.0667; in test [2], 0.0784; in [3], 0.00366; in test [4] it was 0.0255; in test [5], 0.0397; in test [6], -0.0696. Besides, the log fold change Tl+ flux in [7] is -0.003; in test [8], -0.0507; in test [9], 0.0137; in [10], 0.0109.
Regarding `CCOC(=O)c1ncn2c1CN(C)C(=O)c1cc(F)ccc1-2`, the log fold change Tl+ flux in [1] was -0.0521; in [2], -0.00468; in test [3], -0.0461; in test [4], -0.0546; in test [5], -0.0345; in test [6], 0.00689. The log fold change Tl+ flux in test [7] was 0.00279; in test [8], 0.0168; in test [9], 0.000313; in test [10] it was 0.022.
In the case of `Cc1nc2n(c(=O)c1CCN1CCC(c3noc4cc(F)ccc34)CC1)CCCC2`, the log fold change Tl+ flux is 0.0311 in test [1]; -0.00468 in [2]; -0.0407 in test [3]; -0.0446 in [4]; -0.0848 in test [5]; -0.134 (active) in test [6]. The log fold change Tl+ flux in [7] is -0.00526; in [8], -0.0361; in [9] it was -0.0132; in test [10] it was 0.0103.
Take `Clc1ccc2nsnc2c1NC1=NCCN1`: the log fold change Tl+ flux in [1] is -0.038; in [2], -0.0369; in test [3], -0.0575; in test [4] it was -0.0136; in [5], 0.00637; in [6] it was 0.0392. The log fold change Tl+ flux was 0.0375 in test [7], -0.063 in test [8], 0.0661 in test [9] and 0.00517 in test [10].
As for `COc1ccccc1N1CCN(CC(O)COc2cccc3ccccc23)CC1` (stereo not given), the log fold change Tl+ flux in test [1] is -0.03; in [2] it was -0.0336; in [3], -0.0539; in test [4], -0.114 (active); in [5], 0.00615; in [6] it was -0.067. Besides, the log fold change Tl+ flux is 0.198 (active) in test [7], -0.0952 in test [8], 0.167 (active) in [9] and -0.0505 in [10].
